Values joined by “and” are separate entries in the source; they are usually repeats but may differ in a detail not shown here. Identical values can stand only once. Results filed as inconclusive are left out. A call without a number means that no potency is given here. Active and inactive are the calls of the source. Unless noted, calls follow the shape of the full dose curve.
Columns and labels:
[1] = biological target: Gonadotropin-releasing hormone receptor (Homo sapiens) (UniProt P30968); experiment: Human gonadotropin-releasing hormone receptor (GnRHR) small molecule agonists, calcium flux assay in GnRHR-HEK293 cells (AID 1920063); conditions: calcium flux fluorescence, agonist mode; series mostly up to 57.6 µM; also: nearly all actives have a fitted effect of over 35% in size; also: potency is read from the fitted curve at half-maximal effect
Sequence of Gonadotropin-releasing hormone receptor (Homo sapiens) (P30968 whole entry, looked up): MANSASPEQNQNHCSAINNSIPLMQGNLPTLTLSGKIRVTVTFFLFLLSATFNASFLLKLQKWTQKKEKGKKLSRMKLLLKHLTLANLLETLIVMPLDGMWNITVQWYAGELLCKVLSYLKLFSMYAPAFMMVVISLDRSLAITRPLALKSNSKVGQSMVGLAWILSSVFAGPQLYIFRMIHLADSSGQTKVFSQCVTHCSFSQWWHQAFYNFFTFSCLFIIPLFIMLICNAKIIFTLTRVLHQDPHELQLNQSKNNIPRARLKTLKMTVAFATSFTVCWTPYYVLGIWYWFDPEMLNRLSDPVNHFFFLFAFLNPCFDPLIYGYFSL
Summary of the method: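 We seeded human GnRHR-expressing HEK293 cells for 18 hours, loaded them with calcium dye for an hour at 37 C, added test compounds, and recorded fluorescence intensity kinetically for three minutes.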

[2] = biological target: KiSS-1 receptor (Homo sapiens) (UniProt Q969F8); experiment: Human kisspeptin (KISS1R) small molecule agonists, calcium flux assay in KISS1R-HEK293 cells (AID 1920064; active = well fitted activation curve with a large enough effect in the repeat runs); conditions: KISS1R-HEK293, calcium flux fluorescence, agonist; series mostly up to 76.8 µM
Sequence of KiSS-1 receptor (Homo sapiens) (Q969F8 whole entry, looked up): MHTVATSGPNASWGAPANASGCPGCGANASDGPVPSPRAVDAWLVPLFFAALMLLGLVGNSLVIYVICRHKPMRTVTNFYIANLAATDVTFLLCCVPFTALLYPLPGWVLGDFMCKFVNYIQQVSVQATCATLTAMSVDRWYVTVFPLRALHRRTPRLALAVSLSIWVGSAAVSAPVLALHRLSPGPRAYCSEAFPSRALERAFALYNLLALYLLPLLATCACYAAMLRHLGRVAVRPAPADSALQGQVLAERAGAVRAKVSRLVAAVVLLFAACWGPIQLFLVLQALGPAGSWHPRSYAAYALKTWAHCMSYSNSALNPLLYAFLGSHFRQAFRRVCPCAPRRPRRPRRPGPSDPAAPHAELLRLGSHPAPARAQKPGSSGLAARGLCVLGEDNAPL
Summary of the method: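 Kinetic calcium assay, 1 s sampling over 3 min at Ex/Em 480/540, in HEK293 cells engineered with human KISS1R; compounds delivered in DMSO after 1 h dye loading.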

[3] = G protein-coupled receptor (GPCR) small molecule agonists, calcium flux assay: HEK293 wild type cell line counter screen (AID 1920065); conditions: HEK293 WT calcium flux, fluorescence, agonist mode; series mostly up to 57.6 µM
Summary of the method: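 Calcium-sensitive dye, loaded 1 h at 37 C into cells cultured 18 h, reports compound-evoked calcium release as fluorescence (Ex/Em 480/540), measured over 3 min. Agonist mode; 15-point titrations, triplicate.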

[4] = p53 small molecule agonists, cell-based qHTS assay with human liver microsomes (AID 1963577); conditions: HCT-116 p53RE-bla with human liver microsomes, ratio, 16 h; series mostly up to 66 µM;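 also: p53 response element beta-lactamase reporter cells with liver microsomes plus NADPH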
Summary of the method: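 Reporter activation was measured by LiveBLAzer fluorescence intensity in p53RE-bla cells, which had been exposed to compounds for 16 h at 37 C alongside 0.5 mg/mL human liver microsomes and 0.5 mg/mL NADPH (final concentrations).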

[5] = p53 small molecule agonists, cell-based qHTS assay with rat liver microsomes (AID 1963578); conditions: HCT-116 p53RE-bla, beta-lactamase ratio, 16 h; series mostly up to 66 µM
Summary of the method: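 Compound in DMSO added to p53RE-bla cells 5 h post-plating; rat microsomes/NADPH 0.5 mg/mL final; 16 h, 37 C; LiveBLAzer 2 h RT.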

[6] = p53 small molecule agonists, cell-based qHTS assay with human liver microsomes: qHTS cell viability counter screen (AID 1963579); conditions: p53RE-bla HCT-116 viability, ATP luminescence, 16 h, HLM; series mostly up to 66 µM; also: nearly all actives have a fitted effect of over 45% in size
Summary of the method: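 HLM-supplemented (0.5 mg/mL final) and NADPH-supplemented (0.5 mg/mL final) p53RE-bla cultures, 4,000 cells per well, were dosed with compounds in DMSO for 16 h at 37 C; luminescent ATP detection (CellTiter-Glo, 30 min, room temperature) quantified surviving cells.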

[7] = p53 small molecule agonists, cell-based qHTS assay with rat liver microsomes: qHTS cell viability counter screen (AID 1963580); conditions: p53RE-bla HCT-116 + rat microsomes, ATP viability, 16 h; series mostly up to 66 µM; also: nearly all actives have a fitted effect of over 45% in size
Summary of the method: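 p53RE-bla HCT-116 cells were exposed 16 h at 37 C to compounds with rat liver microsomes (0.5 mg/mL) and NADPH (0.5 mg/mL). Viability was measured in the same wells as ATP content by CellTiter-Glo luminescence.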

[8] = p53 small molecule agonists, cell-based qHTS assay: qHTS cell viability counter screen (AID 1963581); conditions: p53RE-bla HCT-116 viability, ATP luminescence, 16 h; series mostly up to 66 µM; also: nearly all actives have a fitted effect of over 45% in size
Summary of the method: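 Following 5 h attachment, HCT-116 p53RE-bla cells took up compound for 16 h at 37 C; the reporter was read with B/G FRET substrate (2 h RT), and viability then via CellTiter-Glo ATP luminescence.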

[9] = p53 small molecule agonists, cell-based qHTS assay (AID 1963582; active = well fitted activation curve with a large enough effect in the signal ratio in the repeat runs, not every such curve was filed as active; the % refers to the signal ratio); conditions: HCT-116 p53RE-bla reporter, beta-lactamase FRET ratio, 16 h; series mostly up to 66 µM
Summary of the method: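 In this cell-based concentration-response screen, a p53 response element drives beta-lactamase; cells received DMSO-borne compounds after 5 h culture and were incubated a further 16 h before FRET substrate development.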

[10] = biological target: 5-hydroxytryptamine receptor 2A (Homo sapiens) (UniProt P28223); experiment: 5-hydroxytryptamine receptor 2A (HTR2A) small molecule antagonists, cell-based qHTS assay (AID 1963586); conditions: HTR2A-CHO cells, DOI-induced calcium flux, fluorescence; series mostly up to 61.5 µM; also: nearly all actives have a fitted effect of over 45% in size; also: potency is read from the fitted curve at half-maximal effect
Sequence of 5-hydroxytryptamine receptor 2A (Homo sapiens) (P28223 whole entry, looked up): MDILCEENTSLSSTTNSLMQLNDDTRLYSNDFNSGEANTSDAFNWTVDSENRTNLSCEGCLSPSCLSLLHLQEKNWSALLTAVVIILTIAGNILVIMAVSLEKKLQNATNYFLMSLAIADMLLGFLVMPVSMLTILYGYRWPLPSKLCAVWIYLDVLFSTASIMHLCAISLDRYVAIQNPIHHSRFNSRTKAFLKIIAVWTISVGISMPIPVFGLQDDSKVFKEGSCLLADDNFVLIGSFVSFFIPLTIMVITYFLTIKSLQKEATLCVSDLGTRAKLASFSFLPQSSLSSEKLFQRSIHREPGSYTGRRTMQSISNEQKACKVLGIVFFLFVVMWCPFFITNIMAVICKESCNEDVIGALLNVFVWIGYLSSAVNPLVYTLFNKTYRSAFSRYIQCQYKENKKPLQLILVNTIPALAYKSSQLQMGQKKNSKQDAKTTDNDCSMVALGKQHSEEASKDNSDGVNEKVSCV
Summary of the method: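 Antagonist-mode intracellular calcium assay: DOI (4 nM) added after 5 min compound pre-incubation at room temperature to dye-loaded HTR2A-CHO cells. Fluorescence followed for 3 min, sampled every second.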

[11] = biological target: 5-hydroxytryptamine receptor 2A (Homo sapiens) (UniProt P28223); experiment: 5-hydroxytryptamine receptor 2A (HTR2A) small molecule agonists, cell-based qHTS assay (AID 1963587); conditions: HTR2A-CHO cells, calcium flux fluorescence, agonist mode; series mostly up to 76.8 µM; also: nearly all actives have a fitted effect of over 30% in size; also: potency is read from the fitted curve at half-maximal effect
Summary of the method: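 CHO cells stably expressing human HTR2A, plated 18 h, loaded with calcium dye 1 h at 37 C. Agonist mode: compounds added and intracellular calcium fluorescence recorded kinetically for 2 min at 1 sec intervals.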

[12] = biological target: Muscarinic acetylcholine receptor M1 (Homo sapiens) (UniProt P11229); experiment: Cholinergic receptor muscarinic 1 (CHRM1) small molecule antagonists, cell-based qHTS assay (AID 1963588); conditions: CHRM1-CHO antagonist mode, calcium flux fluorescence; series mostly up to 61.5 µM; also: nearly all actives have a fitted effect of over 40% in size
Sequence of Muscarinic acetylcholine receptor M1 (Homo sapiens) (P11229 whole entry, looked up): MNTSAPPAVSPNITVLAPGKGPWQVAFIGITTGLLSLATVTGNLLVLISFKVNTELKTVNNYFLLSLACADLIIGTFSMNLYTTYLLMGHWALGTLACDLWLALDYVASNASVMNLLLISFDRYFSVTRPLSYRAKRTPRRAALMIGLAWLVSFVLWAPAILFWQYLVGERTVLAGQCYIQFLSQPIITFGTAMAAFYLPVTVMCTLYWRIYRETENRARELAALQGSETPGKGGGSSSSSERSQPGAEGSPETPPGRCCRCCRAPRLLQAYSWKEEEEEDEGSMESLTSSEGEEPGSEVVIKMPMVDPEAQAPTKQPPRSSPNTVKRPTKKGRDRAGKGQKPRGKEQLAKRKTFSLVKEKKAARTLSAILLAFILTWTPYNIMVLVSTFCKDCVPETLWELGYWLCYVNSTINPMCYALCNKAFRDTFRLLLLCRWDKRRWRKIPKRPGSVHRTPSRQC
Summary of the method: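 CHRM1-CHO calcium-flux assay, antagonist mode. Cells were seeded 18 h, dye-loaded 1 h at 37 C and given compound for 5 min at RT, then acetylcholine was added at 50nM. FDSS fluorescence was read 3 min; 15 concentrations, three runs.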

[13] = biological target: Muscarinic acetylcholine receptor M1 (Homo sapiens) (UniProt P11229); experiment: Cholinergic receptor muscarinic 1 (CHRM1) small molecule agonists, cell-based qHTS assay (AID 1963589); conditions: CHRM1-CHO cells, agonist mode, calcium flux fluorescence; series mostly up to 76.8 µM; also: nearly all actives have a fitted effect of over 35% in size
Summary of the method: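 Measures agonist-induced intracellular calcium rise. Stable human CHRM1 CHO line, 1 h dye load at 37 C, compounds from DMSO, kinetic fluorescence read.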

[14] = cAMP Responsive Elements (CRE) small molecule agonists, cell-based qHTS assay (AID 1963590); conditions: CRE-bla HEK293T, beta-lactamase FRET ratio, 3 h; series mostly up to 92.4 µM
Summary of the method: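 A CRE-responsive beta-lactamase reporter in HEK 293T cells was used. Treatment ran 3 h at 37 C; detection used LiveBLAzer B/G FRET substrate for 2 h at room temperature.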

[15] = cAMP Responsive Elements (CRE) small molecule antagonists, cell-based qHTS assay (AID 1963591; active = well fitted inhibition curve with a large enough effect in the signal ratio in the repeat runs, not every such curve was filed as active; the % refers to the signal ratio); conditions: CRE-bla HEK293T, beta-lactamase FRET ratio; series mostly up to 92.4 µM
Summary of the method: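 HEK293T cells carrying a CRE-driven beta-lactamase reporter receive compound and NKH477 (0.25 uM final) for 3 h. Fluorescence from LiveBLAzer B/G FRET substrate is read after 2 h at room temperature.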

[16] = biological target: Beta-2 adrenergic receptor (Homo sapiens) (UniProt P07550); experiment: Adrenergic beta2 receptor (ADRB2) small molecule antagonists, cell-based qHTS assay (AID 1963592); conditions: CHO-ADRB2 cells, isoproterenol-stimulated cAMP HTRF ratio, 0.5 h; series mostly up to 92.4 µM; also: nearly all actives have a fitted effect of over 50% in size
Sequence of Beta-2 adrenergic receptor (Homo sapiens) (P07550 whole entry, looked up): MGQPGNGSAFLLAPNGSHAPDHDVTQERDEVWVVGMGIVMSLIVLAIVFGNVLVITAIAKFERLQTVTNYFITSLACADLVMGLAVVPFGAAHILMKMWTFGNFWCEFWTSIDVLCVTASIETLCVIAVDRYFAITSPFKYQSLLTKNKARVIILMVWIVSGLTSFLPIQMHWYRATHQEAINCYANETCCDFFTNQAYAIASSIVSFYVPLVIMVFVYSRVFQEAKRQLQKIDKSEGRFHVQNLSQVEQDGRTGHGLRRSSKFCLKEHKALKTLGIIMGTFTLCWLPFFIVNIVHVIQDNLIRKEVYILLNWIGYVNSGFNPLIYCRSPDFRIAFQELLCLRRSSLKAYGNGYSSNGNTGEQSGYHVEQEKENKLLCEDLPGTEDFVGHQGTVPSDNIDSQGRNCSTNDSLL
Summary of the method: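 Cells (CHO, stable ADRB2 overexpression) incubated 18-20hr at 37C; compounds added from DMSO; agonist mix (1nM isoproterenol, 100uM IBMX, 25uM Ro-20-1724) added; 0.5hr RT; d2-cAMP and anti-cAMP-cryptate added; 1hr RT; 665/615 nm read.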

[17] = biological target: Beta-2 adrenergic receptor (Homo sapiens) (UniProt P07550); experiment: Adrenergic beta2 receptor (ADRB2) small molecule agonists, cell-based qHTS assay (AID 1963593); conditions: CHO-ADRB2 cells, cAMP HTRF, 30 min; series mostly up to 92.4 µM;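 also: CHO cells stably overexpressing human ADRB2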
Summary of the method: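 CHO cells stably over-expressing ADRB2 were plated overnight at 37C, then dosed with compounds plus a stimulation mix containing 100uM IBMX and 25uM Ro-20-1724 for 0.5hr at room temperature. cAMP was measured by HTRF competition, 1hr.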

[18] = biological target: D(2) dopamine receptor (Homo sapiens) (UniProt P14416); experiment: Dopamine D2 receptor (DRD2) small molecule antagonists, cell-based qHTS assay (AID 1963595; active = well fitted inhibition curve with a large enough effect in the signal ratio in the repeat runs, with a control signal flat; the % refers to the signal ratio); conditions: HEK293-DRD2 cAMP HTRF antagonist mode; series mostly up to 92.4 µM
Sequence of D(2) dopamine receptor (Homo sapiens) (P14416 whole entry, looked up): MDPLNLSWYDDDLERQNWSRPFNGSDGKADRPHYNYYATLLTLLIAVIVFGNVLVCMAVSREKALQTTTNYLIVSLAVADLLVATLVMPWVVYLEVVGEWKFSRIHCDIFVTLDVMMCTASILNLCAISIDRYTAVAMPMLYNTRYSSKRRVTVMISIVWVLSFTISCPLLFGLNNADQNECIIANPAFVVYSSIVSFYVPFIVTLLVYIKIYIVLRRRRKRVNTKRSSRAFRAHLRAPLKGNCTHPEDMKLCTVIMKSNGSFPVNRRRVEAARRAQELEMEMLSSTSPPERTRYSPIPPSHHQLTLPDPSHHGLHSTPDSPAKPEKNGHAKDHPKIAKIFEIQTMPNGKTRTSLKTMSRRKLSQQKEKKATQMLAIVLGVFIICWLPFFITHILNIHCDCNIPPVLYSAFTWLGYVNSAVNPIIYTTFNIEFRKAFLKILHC
Summary of the method: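 Human DRD2 antagonist qHTS measuring cAMP by HTRF. The cells are exposed to compound for 10 min, then to NKH477 (200 nM) and quinpirole (12 nM) for 30 min at RT, with Ro20-1724 (0.1 mM) present throughout.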

[19] = Nuclear factor erythroid 2-related factor 2/antioxidant responsive element (Nrf2/ARE) small molecule agonists: luciferase reporter gene qHTS assay in human keratinocytes (AID 1919969); conditions: KeratinoSens HaCaT ARE-luciferase, luminescence, 24 h; series mostly up to 92.4 µM; also: nearly all actives have a fitted effect of over 35% in size
[20] = biological target: D(2) dopamine receptor (Homo sapiens) (UniProt P14416); experiment: Dopamine D2 receptor (DRD2) small molecule agonists, cell-based qHTS assay (AID 1963594); conditions: HEK293-DRD2 cAMP HTRF, agonist mode, 30 min; series mostly up to 92.4 µM; also: nearly all actives have a fitted effect of over 35% in size; also: potency is read from the fitted curve at half-maximal effect
Summary of the method: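 HEK293 cells stably expressing human DRD2, pre-treated with PDE inhibitor Ro20-1724 (0.1 mM final) and compound 10 min at room temperature, then stimulated with NKH477 (200nM […]) for 30 min. cAMP read by HTRF (665/620 nm).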

Row | SMILES | Potency [1] | Potency [2] | Potency [3] | Potency [4] | Potency [5] | Potency [6] | Potency [7] | Potency [8] | Potency [9] | Potency [10] | Potency [11] | Potency [12] | Potency [13] | Potency [14] | Potency [15] | Potency [16] | Potency [17] | Potency [18] | Potency [19] | Potency [20]
1 | Cc1ccc(-c2ccccc2C#N)cc1 | inactive | inactive | inactive | inactive | inactive | inactive | inactive | inactive | inactive | inactive | inactive | inactive | inactive | inactive | inactive | inactive | inactive | inactive |  | 
2 | O=C(C(=O)c1ccco1)c1ccco1 |  | inactive | inactive | inactive |  | inactive | inactive | inactive | inactive | inactive |  | inactive | inactive | inactive | inactive | inactive |  |  | inactive | inactive
3 | COCCOCCOCCOCCOCCO | inactive |  | inactive | inactive | inactive | inactive | inactive | inactive | inactive |  | inactive | inactive | inactive | inactive | inactive | inactive | inactive | inactive |  | inactive
4 | O=C(c1ccccc1)c1ccccc1O | inactive | inactive | inactive |  |  |  | inactive | inactive |  | inactive | inactive | inactive | inactive |  | inactive |  |  | inactive | inactive | inactive
5 | CC(C)(C)c1n[nH]c(=O)n(N)c1=O | inactive | inactive | inactive | inactive | inactive | inactive | inactive | inactive | inactive | inactive |  | inactive | inactive | inactive | inactive | inactive | inactive | inactive |  | inactive
6 | NC[C@H](O)c1ccc(O)c(O)c1 | 19 µM (active) | inactive | inactive |  |  |  | inactive | inactive |  | inactive | inactive | inactive | inactive |  | inactive |  |  |  | inactive | 16.6 µM (active)
7 | NNS(=O)(=O)c1ccc(Oc2ccc(S(=O)(=O)NN)cc2)cc1 | inactive | inactive | inactive |  | inactive | inactive | inactive | inactive | inactive | inactive | inactive | inactive | inactive | inactive | inactive | inactive |  | inactive |  | inactive
8 | CC(=O)CC(=O)Nc1ccc2[nH]c(=O)[nH]c2c1 | inactive |  | inactive | inactive |  | inactive |  | inactive | inactive | inactive | inactive | inactive | inactive | inactive | inactive | inactive | inactive | inactive | inactive | inactive
9 | N[C@@H](Cc1c[nH]c2ccc(O)cc12)C(=O)O |  | inactive | inactive |  |  | inactive | inactive | inactive |  | 364 nM (active) and 6.5 µM (active) | 599 nM (active) and 8.49 µM (active) | inactive |  | inactive | inactive | inactive |  | inactive | inactive | inactive
10 | CCC(=O)O[C@H]1[C@H](O[C@@H]2[C@@H](C)[C@H](O[C@H]3C[C@@](C)(OC)[C@@H](O)[C@H](C)O3)[C@@H](C)C(=O)O[C@H](CC)[C@@](C)(O)[C@H](O)[C@@H](C)C(=O)[C@H](C)C[C@@]2(C)O)O[C@H](C)C[C@@H]1N(C)C | inactive |  | inactive |  |  | inactive |  | inactive |  |  |  |  |  | inactive | inactive | inactive | inactive | inactive | inactive | inactive

Reference: PubChem BioAssay (Tox21)
